Experimental data as given in ChEMBL document CHEMBL3988442, “University of Dundee, Small-Polar-MMV Screening Library” (2021).
For some assays here: Entries with a potency or affinity are not part of this list.

How the values were obtained:
[1] = target: T1, Methionyl-tRNA synthetase, putative (Leishmania donovani (strain BPK282A1)) (UniProt E9BF75); experiment: Leishmania donovani Methionine tRNA synthetase (LdMetRS):v7. Dose response assay; assay type: functional; set-up: conc 80 nM, time 150 minutes
T1 sequence (whole entry): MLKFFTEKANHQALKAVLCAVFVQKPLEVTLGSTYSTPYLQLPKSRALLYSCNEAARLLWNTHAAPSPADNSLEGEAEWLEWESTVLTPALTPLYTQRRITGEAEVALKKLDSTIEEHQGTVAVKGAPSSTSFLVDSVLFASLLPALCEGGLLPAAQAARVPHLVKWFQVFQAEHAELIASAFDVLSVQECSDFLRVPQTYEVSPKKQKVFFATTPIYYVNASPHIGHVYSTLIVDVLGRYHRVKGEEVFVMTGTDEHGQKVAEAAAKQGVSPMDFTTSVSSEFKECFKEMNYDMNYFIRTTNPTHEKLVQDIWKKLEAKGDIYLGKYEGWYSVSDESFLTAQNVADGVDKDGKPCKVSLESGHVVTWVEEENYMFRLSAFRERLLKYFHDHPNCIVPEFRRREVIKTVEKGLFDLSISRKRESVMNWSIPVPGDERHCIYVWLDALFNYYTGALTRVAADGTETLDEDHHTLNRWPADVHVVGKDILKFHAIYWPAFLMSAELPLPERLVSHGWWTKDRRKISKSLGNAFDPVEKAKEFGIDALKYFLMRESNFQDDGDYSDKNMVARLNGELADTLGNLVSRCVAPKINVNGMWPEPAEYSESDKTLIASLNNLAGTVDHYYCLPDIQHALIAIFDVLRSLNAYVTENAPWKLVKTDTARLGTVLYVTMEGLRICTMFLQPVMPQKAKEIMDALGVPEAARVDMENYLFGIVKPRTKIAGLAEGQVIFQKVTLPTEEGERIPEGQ

[2] = target: Protein translocase subunit SecA (Escherichia coli (strain K12)) (UniProt P10408); experiment: Assay to Identify E. coli SecA ATPase Inhibitors; assay type: functional; set-up: scale not given: direction of the effect not stated beside the values; settings: 30 µM
Sequence of Protein translocase subunit SecA (Escherichia coli (strain K12)) (P10408 whole entry): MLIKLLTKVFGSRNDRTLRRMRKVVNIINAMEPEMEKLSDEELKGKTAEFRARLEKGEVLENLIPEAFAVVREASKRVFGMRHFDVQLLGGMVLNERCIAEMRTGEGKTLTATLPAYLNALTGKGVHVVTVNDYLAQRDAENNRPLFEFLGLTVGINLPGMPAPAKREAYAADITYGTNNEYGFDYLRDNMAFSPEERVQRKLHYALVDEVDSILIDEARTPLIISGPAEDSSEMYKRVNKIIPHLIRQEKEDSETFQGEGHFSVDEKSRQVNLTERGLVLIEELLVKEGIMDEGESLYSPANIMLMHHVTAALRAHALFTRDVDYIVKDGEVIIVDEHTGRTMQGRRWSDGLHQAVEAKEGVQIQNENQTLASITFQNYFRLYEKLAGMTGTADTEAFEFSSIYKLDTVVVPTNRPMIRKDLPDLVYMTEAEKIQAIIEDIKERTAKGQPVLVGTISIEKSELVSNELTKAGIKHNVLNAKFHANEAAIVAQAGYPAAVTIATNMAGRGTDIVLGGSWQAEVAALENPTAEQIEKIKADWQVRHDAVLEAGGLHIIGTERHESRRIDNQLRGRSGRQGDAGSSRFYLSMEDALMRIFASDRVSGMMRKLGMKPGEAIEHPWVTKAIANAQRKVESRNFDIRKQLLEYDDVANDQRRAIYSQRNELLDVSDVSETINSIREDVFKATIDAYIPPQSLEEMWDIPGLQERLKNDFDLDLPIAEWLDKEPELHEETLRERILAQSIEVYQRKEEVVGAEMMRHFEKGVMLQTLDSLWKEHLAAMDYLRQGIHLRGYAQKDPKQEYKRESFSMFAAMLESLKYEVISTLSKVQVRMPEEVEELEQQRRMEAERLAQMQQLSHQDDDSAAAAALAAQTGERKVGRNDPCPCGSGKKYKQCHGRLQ

[3] = target: T2, Ubiquitin-activating enzyme e1, putative (Leishmania donovani (strain BPK282A1)) (UniProt E9BSI1); experiment: Leishmania donovani Ubiquitin Activating Enzyme (LdE1); assay type: functional; set-up: scale not given: direction of the effect not stated beside the values; settings: 30 µM
T2 sequence (whole entry): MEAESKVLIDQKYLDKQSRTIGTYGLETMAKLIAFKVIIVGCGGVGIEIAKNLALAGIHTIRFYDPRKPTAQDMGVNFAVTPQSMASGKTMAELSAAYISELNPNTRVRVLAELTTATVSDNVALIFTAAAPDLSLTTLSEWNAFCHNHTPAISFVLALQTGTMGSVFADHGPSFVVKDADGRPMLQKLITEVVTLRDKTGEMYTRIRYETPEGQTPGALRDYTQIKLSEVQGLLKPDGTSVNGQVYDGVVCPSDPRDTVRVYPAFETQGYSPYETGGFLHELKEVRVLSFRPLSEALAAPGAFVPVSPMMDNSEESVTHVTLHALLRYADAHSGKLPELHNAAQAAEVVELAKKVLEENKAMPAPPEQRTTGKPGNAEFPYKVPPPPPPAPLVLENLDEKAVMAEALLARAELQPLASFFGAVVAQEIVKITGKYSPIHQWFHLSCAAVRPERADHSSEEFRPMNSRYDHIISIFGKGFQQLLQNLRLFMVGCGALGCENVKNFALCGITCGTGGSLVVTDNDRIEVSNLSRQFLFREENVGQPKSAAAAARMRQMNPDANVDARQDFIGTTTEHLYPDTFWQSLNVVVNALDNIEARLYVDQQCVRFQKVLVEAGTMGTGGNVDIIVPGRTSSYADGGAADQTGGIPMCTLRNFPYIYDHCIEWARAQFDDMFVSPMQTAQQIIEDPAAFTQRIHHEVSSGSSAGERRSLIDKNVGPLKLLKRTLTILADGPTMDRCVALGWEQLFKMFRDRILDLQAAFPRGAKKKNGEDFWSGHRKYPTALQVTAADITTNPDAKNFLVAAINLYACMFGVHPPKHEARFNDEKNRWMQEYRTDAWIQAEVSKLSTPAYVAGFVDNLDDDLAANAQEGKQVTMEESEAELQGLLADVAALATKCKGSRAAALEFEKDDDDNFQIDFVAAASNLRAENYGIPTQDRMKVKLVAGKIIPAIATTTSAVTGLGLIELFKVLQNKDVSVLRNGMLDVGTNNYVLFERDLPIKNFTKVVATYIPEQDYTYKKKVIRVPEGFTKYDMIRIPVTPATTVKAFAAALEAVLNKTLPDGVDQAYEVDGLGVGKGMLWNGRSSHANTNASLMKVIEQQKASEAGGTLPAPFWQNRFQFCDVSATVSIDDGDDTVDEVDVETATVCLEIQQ

[4] = target: Sialic acid-binding Ig-like lectin 9 (Homo sapiens) (UniProt Q9Y336); experiment: Hs-Siglec9 ALPHAscreen SOP 20170721; set-up: scale not given: direction of the effect not stated beside the values; settings: 10 µM
Sequence of Sialic acid-binding Ig-like lectin 9 (Homo sapiens) (Q9Y336 whole entry): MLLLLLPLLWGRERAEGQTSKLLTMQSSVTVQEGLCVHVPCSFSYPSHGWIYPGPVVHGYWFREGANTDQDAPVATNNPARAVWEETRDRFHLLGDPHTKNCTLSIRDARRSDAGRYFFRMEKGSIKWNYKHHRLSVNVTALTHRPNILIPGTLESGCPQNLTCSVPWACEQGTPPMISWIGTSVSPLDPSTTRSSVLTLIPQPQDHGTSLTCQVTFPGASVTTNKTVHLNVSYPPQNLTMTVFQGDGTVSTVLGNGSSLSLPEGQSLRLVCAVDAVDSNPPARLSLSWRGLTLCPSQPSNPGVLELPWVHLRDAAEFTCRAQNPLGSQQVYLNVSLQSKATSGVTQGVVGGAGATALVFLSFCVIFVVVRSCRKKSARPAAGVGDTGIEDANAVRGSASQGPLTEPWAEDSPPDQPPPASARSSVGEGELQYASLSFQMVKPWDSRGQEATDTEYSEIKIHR

[5] = system: Trypanosoma cruzi; experiment: Trypanosoma cruzi phosphomannomutase and mannose-1-phosphate guanylyltransferase assay; assay type: functional; set-up: scale not given: direction of the effect not stated beside the values; settings: 10 µM
[6] = target: T3, Arginase-2, mitochondrial (Homo sapiens) (UniProt P78540); experiment: in vitro enzyme assay to detect the production of urea directly proportional to the activity of Arginase II; assay type: functional; set-up: scale not given: in the data most compounds retested in dose-response had high values; settings: 33.3 µM
T3 sequence (whole entry): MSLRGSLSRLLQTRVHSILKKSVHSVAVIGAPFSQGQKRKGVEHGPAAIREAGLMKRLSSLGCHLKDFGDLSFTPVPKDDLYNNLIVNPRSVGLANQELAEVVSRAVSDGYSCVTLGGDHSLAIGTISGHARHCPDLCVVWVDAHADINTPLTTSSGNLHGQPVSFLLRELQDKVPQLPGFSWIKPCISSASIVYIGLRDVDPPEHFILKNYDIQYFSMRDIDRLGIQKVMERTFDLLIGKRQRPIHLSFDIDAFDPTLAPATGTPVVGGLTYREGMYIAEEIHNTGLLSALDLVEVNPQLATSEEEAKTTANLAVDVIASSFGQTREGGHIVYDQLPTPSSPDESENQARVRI

[7] = target: T4, Proteasome subunit beta (Trypanosoma cruzi) (UniProt O96673); experiment: Trypanosoma cruzi proteasome chymotrypsin-like activity (TcProtChymo) assay.; assay type: functional; set-up: scale not given: in the data most compounds retested in dose-response had high values; settings: 9.37 µM
T4 sequence (whole entry): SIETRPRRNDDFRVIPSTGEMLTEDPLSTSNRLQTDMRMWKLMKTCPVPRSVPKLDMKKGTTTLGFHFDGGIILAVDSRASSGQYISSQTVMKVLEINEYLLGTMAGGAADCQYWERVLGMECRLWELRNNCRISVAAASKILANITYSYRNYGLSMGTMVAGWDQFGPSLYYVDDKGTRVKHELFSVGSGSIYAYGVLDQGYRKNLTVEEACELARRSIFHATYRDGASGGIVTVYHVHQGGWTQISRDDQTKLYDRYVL

[8] = species: Homo sapiens; experiment: To identify inhibition of the IFN signalling (Jak-Stat) pathway via expression of an eGFP reporter gene under the control of an IFN-stimulated response element (ISRE) containing MxA promoter.; assay type: functional; set-up: scale not given: direction of the effect not stated beside the values; settings: 30 µM
[9] = target: T5, Tyrosyl-tRNA synthetase, putative (Trypanosoma cruzi (strain CL Brener)) (UniProt Q4DSP6); experiment: Trypanosoma cruzi tyrosyl tRNA synthetase (TcYRS) _High Tyrosine SOP; assay type: functional; set-up: scale not given: in the data most compounds retested in dose-response had high values; settings: 30 µM
T5 sequence (whole entry): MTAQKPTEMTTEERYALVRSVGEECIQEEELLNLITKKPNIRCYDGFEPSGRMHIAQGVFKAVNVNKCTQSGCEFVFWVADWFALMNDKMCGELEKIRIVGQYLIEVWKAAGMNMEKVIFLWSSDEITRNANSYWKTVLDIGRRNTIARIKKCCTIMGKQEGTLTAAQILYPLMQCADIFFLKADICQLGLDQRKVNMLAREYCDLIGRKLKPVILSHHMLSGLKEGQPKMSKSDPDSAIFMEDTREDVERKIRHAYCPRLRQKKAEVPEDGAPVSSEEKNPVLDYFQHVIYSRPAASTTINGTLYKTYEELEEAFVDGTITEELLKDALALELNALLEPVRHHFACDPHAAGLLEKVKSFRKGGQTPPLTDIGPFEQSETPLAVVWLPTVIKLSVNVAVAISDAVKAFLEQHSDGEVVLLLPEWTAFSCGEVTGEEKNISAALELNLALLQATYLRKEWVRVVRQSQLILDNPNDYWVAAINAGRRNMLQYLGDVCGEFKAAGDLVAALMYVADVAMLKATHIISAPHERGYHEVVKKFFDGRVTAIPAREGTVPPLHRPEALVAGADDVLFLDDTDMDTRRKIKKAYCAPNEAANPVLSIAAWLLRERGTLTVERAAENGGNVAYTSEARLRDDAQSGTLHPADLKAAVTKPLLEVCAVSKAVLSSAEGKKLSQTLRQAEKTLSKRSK

[10] = target: T5, Tyrosyl-tRNA synthetase, putative (Trypanosoma cruzi (strain CL Brener)); experiment: Trypanosoma cruzi tyrosyl tRNA synthetase (TcYRS) SOP; assay type: functional; set-up: scale not given: direction of the effect not stated beside the values; settings: 30 µM
[11] = target: Chromo domain-containing protein 1 (Saccharomyces cerevisiae (strain ATCC 204508 / S288c) (Baker's yeast)) (UniProt P32657); experiment: ScCHD-1 Enzyme Inhibition Assay; assay type: functional; set-up: scale not given: in the data most compounds retested in dose-response had high values; settings: 30 µM
Sequence of Chromo domain-containing protein 1 (Saccharomyces cerevisiae (strain ATCC 204508 / S288c) (Baker's yeast)) (P32657 whole entry, the tested form may be a part): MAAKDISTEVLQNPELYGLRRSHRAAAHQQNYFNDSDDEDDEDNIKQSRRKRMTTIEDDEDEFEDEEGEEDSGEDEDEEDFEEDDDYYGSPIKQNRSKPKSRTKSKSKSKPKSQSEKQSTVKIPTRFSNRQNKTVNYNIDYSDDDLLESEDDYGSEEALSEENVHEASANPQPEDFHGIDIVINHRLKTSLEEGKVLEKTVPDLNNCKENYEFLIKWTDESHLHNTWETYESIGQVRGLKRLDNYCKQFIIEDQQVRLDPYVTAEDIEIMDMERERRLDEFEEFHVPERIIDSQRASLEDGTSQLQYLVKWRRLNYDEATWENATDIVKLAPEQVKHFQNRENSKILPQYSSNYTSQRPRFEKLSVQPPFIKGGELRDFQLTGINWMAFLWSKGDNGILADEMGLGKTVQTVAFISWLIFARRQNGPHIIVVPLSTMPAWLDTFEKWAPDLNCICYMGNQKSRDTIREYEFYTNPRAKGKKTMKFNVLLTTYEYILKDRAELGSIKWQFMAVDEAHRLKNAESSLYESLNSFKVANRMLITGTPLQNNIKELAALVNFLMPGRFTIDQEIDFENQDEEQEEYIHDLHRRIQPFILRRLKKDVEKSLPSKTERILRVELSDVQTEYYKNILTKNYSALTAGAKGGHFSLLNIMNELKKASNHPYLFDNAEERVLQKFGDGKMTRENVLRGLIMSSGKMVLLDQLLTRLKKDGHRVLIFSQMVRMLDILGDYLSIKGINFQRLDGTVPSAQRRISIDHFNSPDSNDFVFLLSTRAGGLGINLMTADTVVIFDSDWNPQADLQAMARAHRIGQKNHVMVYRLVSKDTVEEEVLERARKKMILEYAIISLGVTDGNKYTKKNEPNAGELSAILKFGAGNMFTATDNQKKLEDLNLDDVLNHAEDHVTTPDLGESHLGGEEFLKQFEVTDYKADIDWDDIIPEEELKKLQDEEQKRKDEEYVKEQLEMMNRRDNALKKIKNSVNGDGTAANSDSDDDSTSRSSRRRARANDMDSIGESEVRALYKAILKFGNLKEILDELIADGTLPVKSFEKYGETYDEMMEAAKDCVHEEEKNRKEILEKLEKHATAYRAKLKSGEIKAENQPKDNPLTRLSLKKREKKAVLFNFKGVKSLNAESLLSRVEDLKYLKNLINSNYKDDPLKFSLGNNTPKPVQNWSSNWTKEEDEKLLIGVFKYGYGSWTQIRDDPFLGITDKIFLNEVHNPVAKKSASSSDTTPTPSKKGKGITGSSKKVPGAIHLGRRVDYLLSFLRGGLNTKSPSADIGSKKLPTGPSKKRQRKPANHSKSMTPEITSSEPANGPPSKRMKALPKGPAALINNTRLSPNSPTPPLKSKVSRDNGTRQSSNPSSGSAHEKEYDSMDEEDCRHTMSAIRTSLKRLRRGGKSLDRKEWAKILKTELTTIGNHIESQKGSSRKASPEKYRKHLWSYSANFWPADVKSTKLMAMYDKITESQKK

[12] = target: AMP-activated protein kinase, AMPK (Homo sapiens) (UniProt P54646+O43741+P54619+Q9UGJ0+Q9Y478+Q13131+Q9UGI9); experiment: AMP-dependent Kinase enzyme assay. An in vitro enzyme assay that detects ADP turnover that is directly proportional to AMPK activity. This uses naive AMPK that is activated during the assay with MK-8722; assay type: functional; set-up: scale not given: direction of the effect not stated beside the values; settings: 30 µM

CC(=O)N1CCN(c2ccc3ccc(C(=O)NC4CCCC4)cn23)CC1
PXC50 ([1]; BOTTOM 0.0163, HILLSLOPE 3.098457383, MAX_EFFECT 65.01650165, TOP 63.35125002): 4.68 | PXC50 ([1]; BOTTOM 1.065846223, HILLSLOPE 1.103958369, MAX_EFFECT 61.67400881, TOP 100.0): 4.54 | PXC50 ([1]; BOTTOM 3.194533203, HILLSLOPE 3.014598033, MAX_EFFECT 67.98418972, TOP 64.53848237): 4.96 | PXC50 ([1]; BOTTOM 4.030962781, HILLSLOPE 1.885788534, MAX_EFFECT 71.11111111, TOP 74.41524471): 4.79 | PXC50 ([1]; BOTTOM 4.940042643, HILLSLOPE 1.835166553, MAX_EFFECT 81.72043011, TOP 100.0): 4.36 | PXC50 ([1]; BOTTOM 5.527382632, HILLSLOPE 1.355052942, MAX_EFFECT 67.14876033, TOP 100.0): 4.56 | PXC50 ([1]; BOTTOM 8.593441039, HILLSLOPE 3.55536171, MAX_EFFECT 67.39130435, TOP 63.3453536): 4.8 | Percent Effect [2]: -2.65% | Percent Effect [3]: 14.3% | Percent Effect [4]: 3.54% | Percent Effect [5]: -0.563% | Percent Effect [6]: 1.37% | Percent Effect [7]: 12.4% | Percent Effect [8]: 8.76% | Percent Effect [9]: 31.9% | Percent Effect [10]: 15% | Percent Effect [11]: -4.27%

CN(c1ncnc2ccccc12)C1CCCN(c2cccnn2)C1 (stereo not given)
PXC50 ([1]; BOTTOM 0.59496429, HILLSLOPE 1.142527095, MAX_EFFECT 61.72248804, TOP 100.0): 4.15 | PXC50 ([1]; BOTTOM 4.775047561, HILLSLOPE 1.968197794, MAX_EFFECT 73.89635317, TOP 73.89635317): 4.48 | PXC50 ([1]; BOTTOM 7.086189247, HILLSLOPE 1.125976509, MAX_EFFECT 60.07005254, TOP 100.0): 4.1 | PXC50 ([1]; BOTTOM 8.519162934, HILLSLOPE 1.512392504, MAX_EFFECT 75.36231884, TOP 100.0): 4.28 | PXC50 ([1]; BOTTOM -1.496045735, HILLSLOPE 1.12468747, MAX_EFFECT 69.3877551, TOP 100.0): 4.34

FC1(F)CCN(Cc2ccccn2)CC12CCN(c1cccnc1)C2 (stereo not given)
PXC50 ([1]; MAX_EFFECT 3.800475059): < 4 | PXC50 ([1]; MAX_EFFECT 6.161971831): < 4 | Percent Effect [2]: -7.19% | Percent Effect [3]: 2.7% | Percent Effect [12]: 114% | Percent Effect [4]: -3.38% | Percent Effect [5]: -1.86% | Percent Effect [6]: 2.87% | Percent Effect [7]: 0.369% | Percent Effect [8]: 49.7% | Percent Effect [9]: -3.24% | Percent Effect [10]: -2.56% | Percent Effect [11]: -1.38%
